Bioassay records: PubChem, National Center for Advancing Translational Sciences (NCATS)
An excerpt weighted towards active compounds, which were near 12% of everything screened.
PLK1 PBD block: blocks phosphopeptide binding to human PLK1 polo-box domain; Plk1 PBD binding of FITC phosphopeptide, fluorescence polarization; AID 720504; Potency, µM, actives largely listed as inhibitors; 360,000 tested, 2.8% active; note: series mostly up to about 57 µM; nearly all actives have a fitted effect of over 65% in size
BAZ2B inh: BAZ2B (human) inhibition. Q9UIF8. AlphaScreen BAZ2B-H3K14Ac peptide displacement. Potency, µM (titrated, usually from 114 µM), most hits filed as inhibitors. 360,000 tested, 4.4% active. AID 504333; note: nearly all actives have a fitted effect of over 60% in size
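BAZ2B (50 nM) with biotin-H3(5-23)K14Ac peptide (50 nM) in PBS pH 7.4, 0.01% Tween-20, preformed 30 min, then compound 30 min at room temperature; top concentration 110uM. AlphaScreen streptavidin donor/nickel chelate acceptor beads (10 ug/mL final), 20 min dark, signal read.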
G9a block: G9a (human) methyltransferase inhibition; Q96KQ7; G9a H3K9 monomethylation, AlphaScreen, 2 h; Potency, µM (top dose mostly 102 µM), actives largely listed as inhibitors; 350,000 tested, 8.8% active; note: nearly all actives have a fitted effect of over 75% in size
Target sequence (Q96KQ7 913-1193 limits assumed): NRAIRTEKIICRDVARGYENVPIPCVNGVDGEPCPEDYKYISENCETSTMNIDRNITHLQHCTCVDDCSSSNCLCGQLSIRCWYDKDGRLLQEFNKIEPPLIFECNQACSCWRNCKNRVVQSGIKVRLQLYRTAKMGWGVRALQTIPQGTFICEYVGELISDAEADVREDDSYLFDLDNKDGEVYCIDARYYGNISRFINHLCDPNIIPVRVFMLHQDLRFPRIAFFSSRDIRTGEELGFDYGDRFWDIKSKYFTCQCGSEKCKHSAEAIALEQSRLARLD
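AlphaScreen detection with an anti-monomethyl H3K9 antibody quantified product after a 2 h room-temperature reaction containing 500 nM biotinylated H3K9 peptide, 20 µM SAM and 20 nM enzyme, which had been preincubated 15 min with compound.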
HP1b binding inh: HP1-beta chromodomain-methylated histone interaction inhibition. Potency, µM (doses to about 114 µM), actives largely listed as inhibitors. AlphaScreen HP1-beta / biotin-H3K9me3 peptide binding. 390,000 tested, 0.56% active; note: nearly all actives have a fitted effect of over 70% in size
Target sequence (P83916 whole entry, looked up): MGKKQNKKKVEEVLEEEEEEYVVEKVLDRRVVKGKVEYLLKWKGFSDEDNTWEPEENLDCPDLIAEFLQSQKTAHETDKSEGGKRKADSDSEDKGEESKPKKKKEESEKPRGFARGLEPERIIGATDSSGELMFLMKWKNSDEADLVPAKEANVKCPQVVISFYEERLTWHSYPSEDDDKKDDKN
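AlphaScreen: HP1-beta (50 nM) preformed 30 min with biotin-H3(1-18)K9me3 peptide (50 nM) in PBS pH 7.4, 0.01% Tween-20. Compound added for 30 min at RT, then streptavidin donor/nickel chelate acceptor beads (10 ug/mL) for 30 min.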
JMJD2A Tudor inh: inhibitors of human JMJD2A Tudor domain; O75164; AlphaScreen JMJD2A-Tudor / H3K4me3 peptide binding; Potency, µM (highest dose often 114 µM), most hits filed as inhibitors; 390,000 tested, 4.4% active; AID 504339; note: nearly all actives have a fitted effect of over 50% in size
PI5P4K alpha inh: PI5P4K alpha (human) kinase inhibition | max response, % | 330,000 tested, 1.2% active | P48426 | AID 652105 | PI5P4Kalpha enzyme, ADP-Glo luminescence, 60 min; hits give low values; active = max response of -50% or lower; inconclusive = between -30% and -50%; inactive = -30% or higher; note: value at the top dose of about 77 µM
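Luminescence from ADP-Glo served as readout of PI5P4Kalpha activity in a qHTS format. Reaction: enzyme, substrate, compound, ATP at 5 microM final, 60 min at RT.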
Numbers stand for hits; . = inactive; ? = inconclusive; / = not tested or not shown; [ ] = another dose, or the depositor's remark. Unless noted, calls come from the whole dose curve; as a rule, active = well fitted curve in the direction sought with a large enough effect; inconclusive = small, poorly fitted or top-dose-only effect, or another doubt; inactive = no such curve, though single readings can be large; an effect the other way counts as inactive or inconclusive.

SMILES | PLK1 PBD block | BAZ2B inh | G9a block | HP1b binding inh | JMJD2A Tudor inh | PI5P4K alpha inh
CC(=O)Nc1cc(NC(C)=O)cc(-c2nc3ccccc3[nH]2)c1 | . | 50µM | . | ? | . | .
COc1ccc(NC(=O)c2ccc(S(=O)(=O)N3CCCC3)cc2)cc1OC | . | . | .[12.7 µM] | . | . | .
O=C(N/N=C/c1ccccn1)c1ccc(Cl)cc1 | . | . | ? | . | . | .
Cc1cc(C)nc(Sc2ccc(/C=C(\C#N)C(N)=O)o2)n1 | . | . | . | . | . | .
CCOc1ccc(S(=O)(=O)Nc2cc3c(C(=O)OC)c(COC)oc3c3ccccc23)cc1 | / | . | . | . | . | /
Cc1cc(C)c(S(=O)(=O)Nc2nnc(C3CCCCC3)s2)c(C)c1 | ? | . | 70.8µM | . | . | .
O=[N+]([O-])c1cccc(S(=O)(=O)NCCNS(=O)(=O)c2cccc([N+](=O)[O-])c2)c1 | / | / | .[12.7 µM] | / | / | /
CCOC(=O)COc1ccc(S(=O)(=O)N2CCN(c3ccc(OC)cc3)CC2)cc1 | ? | . | . | . | 28µM | .
N/C(=N\NC(=O)c1cccs1)c1cc2cc(Cl)ccc2oc1=O | 24µM | . | .[12.7 µM] | . | ? | ?
Cc1ccc(S(=O)(=O)Nc2cc(C(F)(F)F)ccc2N2CCOCC2)cc1 | . | . | ? | . | . | .
CCc1ccc(-n2nc(CO)c(C(=O)NCCCc3ccccc3)n2)cc1 | / | . | . | . | . | /
Cc1[nH]nc2c1C(c1ccc(-c3ccccc3C#N)o1)C(C#N)=C(N)O2 (stereo not drawn) | 29.9µM | . | 20µM | . | ? | /
COC(=O)c1ccc(CNC(=O)C2CCC(=O)N(CCCc3ccccc3)C2)cc1 (stereo not drawn) | 3.4µM | . | .[0.501 µM] | . | ? | .
COc1ccc(Br)c(C(=O)N(C)CC(=O)Nc2ccc(N3CCOCC3)cc2)c1 | . | . | 20µM | . | . | .
COc1ccc([N+](=O)[O-])cc1-c1[nH]c(-c2ccc(C(=O)O)cc2)nc1-c1ccccc1 | . | ? | ? | . | ? | .
CCOc1cc(N2CCOCC2)c(OCC)cc1NC(=O)C(C)(C)C | . | / | . | . | . | .
COC(=O)c1ccc(-c2ccc(C3C4C=CCC(C)C4C(=O)N3Cc3ccccc3)c(F)c2)cc1 (stereo not drawn) | / | / | / | . | . | /
CC/C(O)=C(/C#N)c1nnc2n1CCCCC2 | . | 79µM | ? | . | 28µM | /
O=C(Nc1ccccc1Cl)[C@H](CSCc1ccccc1)N1Cc2ccccc2C1=O | / | . | . | . | . | /
COC(=O)C1=C(C(=O)OC)[C@@H]2N(C)c3ccc(OC)cc3[C@@]23C[C@@H](C(=O)OC)N(C(=O)c2cc(C)oc2C)C3=N1 | . | / | / | ? | 45µM | .
C=CC(C)n1c(Br)nc2c1c(=O)[nH]c(=O)n2C (stereo not drawn) | . | . | ? | . | . | .
c1ccc(Nc2nc(N3CCCC3)nc(N3CCCC3)n2)cc1 | . | . | . | . | . | /
COc1ccc(NS(=O)(=O)c2ccccc2)cc1NS(=O)(=O)c1ccccc1 | / | / | / | / | . | /
CCN(CC)c1ccc(-c2n[nH]c(=S)n2-c2ccccc2)cc1 | . | . | 1.4µM | . | 20µM | .
O=c1[nH]c(=S)c2[nH]c(=S)n(-c3ccccc3)c2[nH]1 | ? | / | / | ? | 20µM | -84
SMILES | PLK1 PBD block | BAZ2B inh | G9a block | HP1b binding inh | JMJD2A Tudor inh | PI5P4K alpha inh
O=C(/C=C\c1ccc(-c2cccc([N+](=O)[O-])c2)o1)N1CCOCC1 | . | ? | 31.6µM | . | . | .
CCc1ccc(NC(=O)c2sc(-n3nc(C)c(CCC(C)C)c3C)nc2C)cc1 | / | . | . | . | . | /
C=CCN(c1ccc(C(=O)Nc2cccc(C)c2)cc1)S(C)(=O)=O | . | . | . | . | . | .
N#C/C(=C\c1cc(Cl)cc(Cl)c1)c1cccnc1 | / | / | . | / | / | /
CCN(CC)CCCn1c2c(c(SCC(=O)Nc3cccc4ccccc34)nc1=O)CCC2 | . | . | 40µM | . | . | .
C=CCN(C(=O)Cn1c(C(=O)OC)cc2oc(C)cc21)c1ccccc1 | . | . | 45µM | . | . | /
Cc1ccc(C)c(Cn2c(=O)n(CCCC(=O)NCc3ccco3)c(=O)c3sccc32)c1 | 30µM | . | . | ? | ? | .
CCOc1ccccc1CNC(=O)Cn1cc2c(n1)-c1c(oc(C(=O)N3CCCC3)c1C)CC2 | / | . | ? | . | . | /
Fc1ccc(C(CCNCc2cccs2)c2ccco2)cc1 (stereo not drawn) | . | . | . | . | . | .
COc1ccc(OCC(CO)N2CCN(c3ccccc3)CC2)cc1 (stereo not drawn) | . | / | / | . | . | .
COc1cc(/C=C/C(=O)OCc2csc(CC(=O)Nc3ccc(C)cc3)n2)ccc1OCC#N | . | . | 10µM | . | . | .
c1ccc(N2CCOCCOCCOCCOCCOCC2)cc1 | . | . | . | . | . | .
O=C(CSc1nnc(Nc2ccccc2)s1)NCc1cccs1 | . | . | 40µM | . | . | .
N#C/C(=N/Nc1ccc([N+](=O)[O-])cc1)C(=N)N1CCCCC1 | . | 35.5µM | ? | ? | 56.2µM | .
COC(=O)c1cccc(N2C(=O)c3cccnc3C2=O)c1 | . | . | ? | . | 45µM | .
CCC1(C)Cc2nc3sc(C(=O)O)c(N)c3cc2CO1 (stereo not drawn) | . | . | 3.5µM | . | 50µM | ?
COc1cc(C2c3c(oc4ccc(F)cc4c3=O)C(=O)N2Cc2ccc3c(c2)OCO3)ccc1O (stereo not drawn) | / | . | . | . | . | /
